Bioassay records from PubChem BioAssay.
V-ATPase pHluor: regulators of yeast V-ATPase proton pumping, primary screen, pHLuorin cytosolic pH fluorescence; S. cerevisiae; response, % at 10 µM; 0.37% of 350,000 active; in the data active = response mostly above about 7.3%, no sharp cut-off; inactive = mostly below about 5.4%; also: actives read high
ADAM17 inh: ADAM17 inhibitors, primary screen, biochemical, QFRET; inhibition, % at 6.95 µM; recombinant ADAM17, EDANS/DABCYL FRET peptide cleavage; 0.83% of 370,000 active;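 active = inhibition above the mean of compounds lying between control limits plus 3 SD, set per campaign, cut at about 8.5% in these data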;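 also: 0% = DMSO-only wells as the low control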
KLK7 zymogen act: proKLK7 zymogen activators, primary screen, biochemical, fluorescence intensity; Kallikrein-7 (Homo sapiens), P49862; purified proKLK7, EDANS-DABCYL substrate fluorescence; 100% is mature enzyme control, 0% vehicle; activation, % at 7 µM; 0.9% of 370,000 active; AID 652039, 2013;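 active = activation above the mean of all tested compounds plus 3 SD, computed per campaign excluding outliers beyond control limits, cut at about 13% in these data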
Target sequence (P49862 whole entry, looked up): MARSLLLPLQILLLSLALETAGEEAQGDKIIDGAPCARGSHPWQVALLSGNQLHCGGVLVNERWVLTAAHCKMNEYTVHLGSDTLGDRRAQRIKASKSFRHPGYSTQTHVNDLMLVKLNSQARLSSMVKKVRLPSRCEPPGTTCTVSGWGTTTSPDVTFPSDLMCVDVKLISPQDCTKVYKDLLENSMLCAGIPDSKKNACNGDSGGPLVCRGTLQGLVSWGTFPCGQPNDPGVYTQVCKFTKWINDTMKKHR
ADAM10 inh: human ADAM10 inhibitors, primary screen, biochemical, QFRET, HTS | recombinant ADAM10, EDANS/DABCYL FRET peptide cleavage, 3 h | inhibition, % at 7 µM | 0.62% of 370,000 active | AID 720582, 2013;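 active = inhibition above a per-campaign cutoff equal to the mean of compounds falling between control-based bounds plus 3 SD, cut at about 20% in these data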;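 also: 0% = DMSO wells while the 100% control is not disclosed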
ADAM10 confirm: human ADAM10 inhibitors, confirmation, biochemical, QFRET, triplicate; shares compounds with ADAM10 inh; ADAM10 QFRET peptide cleavage, EDANS fluorescence; inhibition, % at 6.95 µM; 1% of 2,100 active;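 active = inhibition above about 20% chosen separately for each screening run, limit read from the data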;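 also: 0% = DMSO wells and 100% = marimastat wells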
ADAM17 counter: ADAM17 inhibitors, counter-screen for ADAM10 exosite inhibitor project, biochemical, QFRET, high throughput; shares compounds with ADAM10 inh; inhibition, % at 6.95 µM; ADAM17 QFRET peptide cleavage, EDANS fluorescence; 0.5% of 2,100 active;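 active = mean triplicate inhibition above the solvent-only control wells' mean plus 3 SD, cut at about 12% in these data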;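 also: 0% = DMSO wells and 100% = marimastat wells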
ADAM10 ctr: ADAM10 inhibitors, counter-screen for ADAM17 exosite inhibitor project, biochemical, FRET, human ADAM10; shares compounds with ADAM17 inh; recombinant ADAM10, EDANS/DABCYL FRET peptide cleavage, 3 h; inhibition, % at 6.95 µM; 47% of 2,900 active; AID 743256, 2014;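 active = mean inhibition over the triplicate runs exceeds the activity threshold set in the earlier primary screen, cut at about 20% in these data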;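 also: 0% = DMSO wells and 100% = marimastat wells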
ADAM17 confirm: ADAM17 inhibitors, hit retest, confirmation, biochemical, QFRET peptide cleavage. shares compounds with ADAM17 inh. recombinant ADAM17, EDANS/DABCYL QFRET peptide cleavage. inhibition, % at 6.95 µM. 65% of 2,900 active;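 active = mean inhibition across replicates above the hit cutoff set in the primary screen, cut at about 8.5% in these data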;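 also: 0% = DMSO wells and 100% = marimastat wells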
The depositor's hits bear a star. Hits are enriched below; roughly 2.3% of the tested compounds scored in any of these assays.

What do the screens show for `C[C@H](NC(=O)c1nc[nH]c1C(=O)NCc1ccc(CNC(=O)OC(C)(C)C)cc1)c1ccccc1`?
V-ATPase pHluor: 1; ADAM17 inh: 25*; KLK7 zymogen act: 0; ADAM10 inh: 54*; ADAM10 confirm: 3; ADAM17 counter: 1; ADAM10 ctr: 29*; ADAM17 confirm: 16*

How did COC(=O)C[C@@H]1CC[C@@H]2[C@@H](COc3ccc(NS(=O)(=O)c4ccc(F)cc4)cc3C(=O)N2C)O1 do in these assays?
ADAM17 inh: -1; KLK7 zymogen act: 0; ADAM10 inh: 5

How did O=C(Nc1ccc(F)cc1F)c1cccn1-c1ncc(C(F)(F)F)cc1Cl do in these assays?
V-ATPase pHluor: 1; ADAM17 inh: 2; KLK7 zymogen act: 0; ADAM10 inh: 7

How did Cc1ccc(Nc2nc(N/N=C/c3c[nH]c4ccccc34)nc(N3CCOCC3)n2)cc1 do in these assays?
V-ATPase pHluor: 4; ADAM17 inh: 10*; KLK7 zymogen act: -1; ADAM10 inh: 22*; ADAM10 confirm: 8; ADAM17 counter: 3; ADAM10 ctr: 27*; ADAM17 confirm: 16*

Results for CCC[C@H]1CN(c2ccc(Br)cc2)C(=O)[C@@H]1CC(=O)Nc1ccccc1 ?
V-ATPase pHluor: -2; ADAM17 inh: 18*; KLK7 zymogen act: 1; ADAM10 inh: 24*; ADAM10 confirm: 0; ADAM17 counter: 0; ADAM10 ctr: 20*; ADAM17 confirm: 4

How did CC(C)(C)OC(=O)N1CCC(N[C@@H](Cc2ccccc2)C(=O)NCCc2c[nH]c3ccccc23)(C(=O)NC2CCCCC2)CC1 do in these assays?
ADAM17 inh: 10*; ADAM10 inh: 24*; ADAM10 confirm: 7; ADAM17 counter: 1; ADAM10 ctr: 34*; ADAM17 confirm: 19*

What do the screens show for `C(=N\n1cnnc1)/c1ccc(OCc2cccc3ccccc23)cc1`?
V-ATPase pHluor: 0; ADAM17 inh: 9.7*; KLK7 zymogen act: 0; ADAM10 inh: 23*; ADAM10 confirm: 0; ADAM17 counter: 0; ADAM10 ctr: 0; ADAM17 confirm: 4

Results for Cc1ccc(-c2onc(C)c2C)cc1S(=O)(=O)N1CCOc2ccccc21 ?
V-ATPase pHluor: 4; ADAM17 inh: 14*; KLK7 zymogen act: 0; ADAM10 inh: 21*; ADAM10 confirm: 6; ADAM17 counter: 2; ADAM10 ctr: 8; ADAM17 confirm: 6

Results for Cc1cc(C)cc(NC(=O)C2(c3ccccc3)CC2(Cl)Cl)c1 (stereo not given) ?
V-ATPase pHluor: -4; ADAM17 inh: 9.9*; KLK7 zymogen act: 0; ADAM10 inh: 20*; ADAM10 confirm: 6; ADAM17 counter: 2; ADAM10 ctr: 14; ADAM17 confirm: 9.6*

Results for C[C@@H]1CCCCO[C@@H](CN(C)Cc2ccc(C(=O)O)cc2)[C@@H](C)CN([C@H](C)CO)C(=O)c2cc(NS(C)(=O)=O)ccc2O1 ?
ADAM17 inh: -5; KLK7 zymogen act: 1; ADAM10 inh: -12
